# Source: PubChem BioAssay
# The source made the active and inactive calls.
# Key:
# [1] = small molecules captured by biotinylated probe aFSTL3 – biochemical, small-molecule microarray, fluorescence 635/667, stem cell growth factor project, primary screen (AID 1064); settings: higher = more signal;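 also: measures binding of the biotinylated anti-FSTL3 antibody to printed compounds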
# [2] = binders from COS7 lysate, DM2A8 probe, primary screen, torsin A project, cell lysate, small-molecule microarray, fluorescence 635/667 (AID 1065); settings: higher = more signal, COS7 lysate expressing mutant human TOR1A
# [3] = small molecules captured by biotinylated probe aFGF2 – biochemical, small-molecule microarray, fluorescence 635/667, stem cell growth factor project, primary screen (AID 1067); settings: higher = more signal;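 also: measures binding of biotinylated aFGF2 protein to printed compounds on slides; z-score merges feature fluorescence and signal-to-noise across triplicate slides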
# [4] = small molecules captured by biotinylated probe aFGF10 – biochemical, small-molecule microarray, fluorescence 635/667, stem cell growth factor project, primary screen (AID 1071); settings: higher = more signal;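 also: score merges 667 nm spot intensity and signal to noise from triplicate slides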
# [5] = target: Neurogenic locus notch homolog protein 2 (Homo sapiens) (UniProt Q04721); experiment: small molecules binding Notch2 protein – biochemical, small-molecule microarray, 635 nm fluorescence, stem cell growth factors, primary screen (AID 1073); settings: higher = more signal
# Chain of Neurogenic locus notch homolog protein 2 (Homo sapiens) (Q04721 whole entry, looked up, canonical isoform): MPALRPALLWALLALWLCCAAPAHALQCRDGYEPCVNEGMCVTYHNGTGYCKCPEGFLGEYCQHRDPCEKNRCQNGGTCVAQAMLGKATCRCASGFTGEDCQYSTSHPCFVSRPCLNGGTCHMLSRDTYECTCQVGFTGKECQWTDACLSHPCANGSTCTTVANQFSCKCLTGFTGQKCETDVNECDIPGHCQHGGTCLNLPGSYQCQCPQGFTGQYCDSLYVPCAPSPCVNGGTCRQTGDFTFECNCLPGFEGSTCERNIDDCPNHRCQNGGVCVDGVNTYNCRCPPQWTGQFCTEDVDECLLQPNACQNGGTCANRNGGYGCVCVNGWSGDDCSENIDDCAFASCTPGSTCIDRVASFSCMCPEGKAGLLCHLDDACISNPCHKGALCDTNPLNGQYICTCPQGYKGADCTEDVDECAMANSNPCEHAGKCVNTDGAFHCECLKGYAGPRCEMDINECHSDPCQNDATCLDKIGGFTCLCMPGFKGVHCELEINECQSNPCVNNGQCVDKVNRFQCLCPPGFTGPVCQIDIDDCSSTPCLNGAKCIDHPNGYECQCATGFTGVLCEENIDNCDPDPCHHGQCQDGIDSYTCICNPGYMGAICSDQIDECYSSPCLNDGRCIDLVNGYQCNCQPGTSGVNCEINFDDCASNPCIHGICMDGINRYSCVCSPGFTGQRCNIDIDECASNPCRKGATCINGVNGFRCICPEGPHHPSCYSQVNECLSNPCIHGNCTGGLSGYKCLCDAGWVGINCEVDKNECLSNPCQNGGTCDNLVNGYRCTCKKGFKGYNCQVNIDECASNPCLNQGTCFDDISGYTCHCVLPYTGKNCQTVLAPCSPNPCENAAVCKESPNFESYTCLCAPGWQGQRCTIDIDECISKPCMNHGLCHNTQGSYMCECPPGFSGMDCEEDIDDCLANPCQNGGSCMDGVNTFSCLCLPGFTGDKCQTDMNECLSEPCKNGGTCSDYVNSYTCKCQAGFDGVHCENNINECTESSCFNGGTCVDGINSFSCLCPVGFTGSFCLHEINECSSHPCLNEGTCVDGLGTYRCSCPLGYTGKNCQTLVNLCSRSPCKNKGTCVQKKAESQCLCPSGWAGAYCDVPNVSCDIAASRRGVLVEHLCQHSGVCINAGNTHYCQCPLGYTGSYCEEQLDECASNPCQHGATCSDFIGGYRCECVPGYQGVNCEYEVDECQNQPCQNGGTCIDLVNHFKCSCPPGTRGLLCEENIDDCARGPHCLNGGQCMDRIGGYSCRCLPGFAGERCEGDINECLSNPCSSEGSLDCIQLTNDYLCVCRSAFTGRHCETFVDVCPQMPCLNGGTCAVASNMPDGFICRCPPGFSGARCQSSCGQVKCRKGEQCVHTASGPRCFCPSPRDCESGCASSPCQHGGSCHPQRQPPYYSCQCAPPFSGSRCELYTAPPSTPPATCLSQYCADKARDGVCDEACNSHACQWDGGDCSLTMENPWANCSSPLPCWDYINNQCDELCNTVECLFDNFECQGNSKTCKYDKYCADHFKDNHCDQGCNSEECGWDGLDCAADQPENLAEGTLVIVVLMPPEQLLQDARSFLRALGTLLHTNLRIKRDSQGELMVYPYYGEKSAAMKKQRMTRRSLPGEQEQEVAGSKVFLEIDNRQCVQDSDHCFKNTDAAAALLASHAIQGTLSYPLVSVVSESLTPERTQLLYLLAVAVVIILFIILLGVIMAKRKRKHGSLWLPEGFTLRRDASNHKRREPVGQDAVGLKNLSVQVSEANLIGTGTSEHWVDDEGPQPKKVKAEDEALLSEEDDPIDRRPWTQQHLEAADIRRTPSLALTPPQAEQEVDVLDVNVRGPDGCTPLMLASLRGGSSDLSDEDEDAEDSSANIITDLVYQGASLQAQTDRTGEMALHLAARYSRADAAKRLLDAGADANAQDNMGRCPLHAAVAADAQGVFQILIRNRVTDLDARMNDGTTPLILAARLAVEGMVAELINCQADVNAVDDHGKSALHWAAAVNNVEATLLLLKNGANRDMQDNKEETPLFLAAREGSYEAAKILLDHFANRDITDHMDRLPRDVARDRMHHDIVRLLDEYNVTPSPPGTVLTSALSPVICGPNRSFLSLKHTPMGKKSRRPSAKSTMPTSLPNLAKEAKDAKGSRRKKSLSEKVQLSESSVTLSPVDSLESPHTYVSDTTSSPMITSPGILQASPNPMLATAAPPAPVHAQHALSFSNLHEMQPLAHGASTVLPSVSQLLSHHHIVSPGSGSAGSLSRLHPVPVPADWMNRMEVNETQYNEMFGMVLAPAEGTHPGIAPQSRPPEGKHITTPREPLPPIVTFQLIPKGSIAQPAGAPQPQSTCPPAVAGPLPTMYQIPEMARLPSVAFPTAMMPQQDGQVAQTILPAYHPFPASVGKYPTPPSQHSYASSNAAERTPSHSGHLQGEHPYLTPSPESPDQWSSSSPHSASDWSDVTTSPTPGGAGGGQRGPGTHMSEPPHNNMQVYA
# [6] = target: Pro-neuregulin-1, membrane-bound isoform (Homo sapiens) (UniProt Q02297); experiment: small molecules binding neuregulin-1 protein – biochemical, small-molecule microarray, fluorescence 635/667, psychiatric disease protein project, primary screen (AID 1075); settings: NRG1 binding, 635 nm fluorescence, higher = more signal;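 also: score combines 667 nm spot fluorescence with signal to noise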
# Chain of Pro-neuregulin-1, membrane-bound isoform (Homo sapiens) (Q02297 whole entry, looked up, the tested form may be a part, canonical isoform): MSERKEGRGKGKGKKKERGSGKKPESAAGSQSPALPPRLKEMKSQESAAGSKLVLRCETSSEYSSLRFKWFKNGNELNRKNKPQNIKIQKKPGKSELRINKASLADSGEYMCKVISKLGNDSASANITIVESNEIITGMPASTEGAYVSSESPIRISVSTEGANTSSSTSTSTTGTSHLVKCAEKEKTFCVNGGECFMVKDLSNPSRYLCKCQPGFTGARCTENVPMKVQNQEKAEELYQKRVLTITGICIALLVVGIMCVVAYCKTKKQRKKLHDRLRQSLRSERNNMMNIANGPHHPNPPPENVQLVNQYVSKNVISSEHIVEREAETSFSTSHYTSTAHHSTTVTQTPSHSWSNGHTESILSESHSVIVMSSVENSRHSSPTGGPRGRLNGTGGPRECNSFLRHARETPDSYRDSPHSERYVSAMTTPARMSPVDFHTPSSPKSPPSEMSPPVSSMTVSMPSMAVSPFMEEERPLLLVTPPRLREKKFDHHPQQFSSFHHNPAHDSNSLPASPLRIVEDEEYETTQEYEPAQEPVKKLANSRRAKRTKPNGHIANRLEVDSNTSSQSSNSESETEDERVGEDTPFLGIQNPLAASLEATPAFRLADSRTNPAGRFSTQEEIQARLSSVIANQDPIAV
# [7] = system: Neuregulin-1 EGF-like domain; experiment: small molecules binding NRG1 EGF domain – biochemical, small-molecule microarray, 635 nm fluorescence, primary screen (AID 1081); settings: higher = more signal;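 also: binding of the protein to compounds printed on small-molecule microarray slides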
# [8] = FRG1 expression reporter modulators in myotubes – cell-based, C2C12 myotubes, firefly/Renilla luciferase, luminescence, FRG1 inhibition for FSHD, primary screen (AID 1084); settings: FRG1 promoter luciferase, higher = more signal, called active from +8 up or from −8 down
# [9] = small molecules captured by biotinylated probe aFST – biochemical, small-molecule microarray, fluorescence 635/667, stem cell growth factor project, primary screen (AID 1086); settings: higher = more signal;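 also: score merges 667 nm fluorescence with signal-to-noise of each printed compound spot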
# [10] = binders of probe aHhip on microarray, primary screen, stem cell growth factor project, biochemical, small-molecule microarray, fluorescence 635/667 (AID 1087); settings: higher = more signal;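 also: score merges spot fluorescence at 667nm with spot signal to noise ratio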
# [11] = system: PRMT1 (protein arginine N-methyltransferase 1); experiment: small molecules binding arginine methyltransferase PRMT1 – biochemical, small-molecule microarray, 635 nm fluorescence, primary screen (AID 1088); settings: higher = more signal;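 also: binding of Prmt1 protein to compounds spotted on small-molecule microarray slides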
# [12] = growth effects on S. cerevisiae YJM789 – YJM789 clinical isolate, OD600, 24 h, basal, primary screen (AID 1089); settings: higher = more signal, called active from +8 up or from −8 down;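 also: growth of clinical yeast isolate S. cerevisiae YJM 789 seeded 1000 cells per well; test concentration not given here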
# [13] = S. pombe growth modifiers, basal conditions – strain 972, OD600, 24 h, no modulator, primary screen (AID 1090);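 also: basal condition with compound alone and no growth modifier present; test concentration not given here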; settings: S. pombe 972 growth, higher = more signal, called active from +8 up or from −8 down
# [14] = budding yeast growth modifiers under rapamycin – strain BY4716, OD600, 96 h, primary screen (AID 1091); also: test concentration not given here; settings: S. cerevisiae BY4716 + rapamycin, higher = more signal, called active from +8 up or from −8 down
# [15] = target: Torsin-1A-interacting protein 2 (Homo sapiens) (UniProt Q8NFQ8); experiment: small molecules binding lysate-expressed LULL1 – cell lysate, human LULL1 lysate, 635/667 nm fluorescence, primary screen (AID 1092); settings: small-molecule microarray, hLULL1 lysate binding, 635 nm fluorescence; higher = more signal;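 also: probe is lysate of COS7 cells overexpressing human LULL1; score merges per-feature 667 nm fluorescence with signal-to-noise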
# Chain of Torsin-1A-interacting protein 2 (Homo sapiens) (Q8NFQ8 whole entry, looked up): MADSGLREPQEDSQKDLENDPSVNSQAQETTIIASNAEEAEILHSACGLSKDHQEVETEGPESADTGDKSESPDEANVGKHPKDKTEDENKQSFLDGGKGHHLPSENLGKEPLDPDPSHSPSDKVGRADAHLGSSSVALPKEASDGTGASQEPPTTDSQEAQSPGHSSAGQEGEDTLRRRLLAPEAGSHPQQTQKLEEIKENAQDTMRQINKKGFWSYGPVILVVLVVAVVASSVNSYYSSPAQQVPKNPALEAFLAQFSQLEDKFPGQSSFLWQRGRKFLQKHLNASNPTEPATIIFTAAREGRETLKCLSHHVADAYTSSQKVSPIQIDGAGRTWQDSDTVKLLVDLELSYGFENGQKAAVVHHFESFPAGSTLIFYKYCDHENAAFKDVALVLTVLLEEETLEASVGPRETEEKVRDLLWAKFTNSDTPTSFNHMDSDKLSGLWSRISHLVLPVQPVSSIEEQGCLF
# [16] = optical density change of DRC41 E. coli – strain DRC41, OD650, 24 h, E. coli filamentation project, primary screen (AID 1093);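 also: MC1000 strain lacking acrAB efflux and sulA so SOS filamentation is blocked; test concentration not given here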; settings: E. coli DRC41 growth, higher = more signal, called active from +8 up or from −8 down
# [17] = probe aLefty2 binding to arrayed compounds – biochemical, biotinylated probe, 635/667 nm fluorescence, primary screen (AID 1094); settings: small-molecule microarray, higher = more signal;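 also: score merges spot fluorescence near 667 nm with spot signal-to-noise ratio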
# [18] = system: Noggin (protein binding on small-molecule microarray); experiment: small molecules binding Noggin protein – biochemical, 635/667 nm fluorescence, primary screen (AID 1095); settings: 635 nm fluorescence, higher = more signal;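 also: score merges 667 nm feature fluorescence with signal to noise over triplicate slides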
# [19] = target: Neurogenic locus notch homolog protein 3 (Homo sapiens) (UniProt Q9UM47); experiment: small molecules binding NOTCH3 protein – biochemical, 635/667 nm fluorescence, primary screen (AID 1096); settings: small-molecule microarray, 635 nm fluorescence, higher = more signal
# [20] = probe aEGFR binding to arrayed compounds – biochemical, biotinylated probe, 635/667 nm fluorescence, primary screen (AID 1097); settings: small-molecule microarray, higher = more signal;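 also: probe is a biotinylated anti-EGFR antibody binding compounds printed on slides; score combines fluorescence near 667 nm and signal to noise of each spot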
Structure (SMILES),composite z-score [1],composite z-score [2],composite z-score [3],composite z-score [4],composite z-score [5],composite z-score [6],composite z-score [7],z-score [8],composite z-score [9],composite z-score [10],composite z-score [11],z-score [12],z-score [13],z-score [14],composite z-score [15],z-score [16],composite z-score [17],composite z-score [18],composite z-score [19],composite z-score [20]
COC(=O)C(CC#Cc1ccc2c(c1)[C@]1(C(=O)N2)[C@H](C(=O)N2CCN(c3ncccn3)CC2)[C@H]2C(=O)O[C@H](c3ccccc3)[C@H](c3ccccc3)N2[C@@H]1c1ccc(OCCO)cc1)C(=O)OC,-0.448,1.21,-0.0768,0.554,1.16,1.67,1.26,1.97 (inactive),0.38,-0.0296,1.53,3.19 (inactive),2.13 (inactive),5.67 (inactive),2.76,0.54 (inactive),0.0008,1.3,1.02,-0.0177
COC(=O)[C@@]1(Cc2ccccc2)[C@@H]2C(=CC(=O)[C@H]2CC(=O)C(=O)N(C)C)CN1C(=O)c1ccccc1,0.152,-0.0069,0.305,1.21,1.39,1.98,1.32,-1.26 (inactive),0.962,0.113,0.777,-1.06 (inactive),0.378 (inactive),-0.251 (inactive),3.22,0.844 (inactive),0.262,-0.434,1.06,0.156
C[C@@H]1ON(c2ccc(C(=O)OC(C)(C)C)cc2)[C@H](c2ccc(O)cc2)[C@H]1C(=O)N1C(=O)OC[C@H]1Cc1ccccc1,-0.521,0.707,-0.109,0.8,1.37,0.803,1.05,0.0087 (inactive),0.236,-0.0645,1.56,0.465 (inactive),-0.29 (inactive),1.84 (inactive),1.24,-0.63 (inactive),-0.146,0.525,1.12,-0.0333
CC(C)(C)OC(=O)CC[C@]1(C(=O)NCC(O)CO)N=C(c2ccc(OCCCO)cc2)O[C@H]1c1ccccc1 (stereo not given in full),1.07,1.58,-0.0099,0.391,0.493,0.866,1.33,0.974 (inactive),0.36,-0.323,-0.362,-0.866 (inactive),-0.956 (inactive),-0.744 (inactive),3.45,1.91 (inactive),0.0424,-0.837,-0.89,0.109
O=C1O[C@@H](c2ccccc2)[C@@H](c2ccccc2)N2[C@@H](c3ccc(O)cc3)[C@]3(C(=O)Nc4ccc(C#CC5=CCCCC5)cc43)[C@@H](C(=O)NC[C@H](O)c3ccccc3)[C@H]12,0.135,1.76,-0.0181,0.508,1.52,1.2,1.35,0.754 (inactive),0.398,0.251,1.54,1.31 (inactive),0.18 (inactive),2.89 (inactive),2.55,1.24 (inactive),-0.0916,1.22,1.07,0.12
C[N+](C)(C)CCCC[C@@H]1NC(=O)[C@H]2C[C@@H](C(=O)NCCCCCCN)[C@@H](c3ccc(O)cc3)N2C1=O,0.239,0.713,0.0797,0.575,1.27,1.99,1.09,-0.194 (inactive),0.901,0.373,1.26,0.731 (inactive),-1.51 (inactive),1.13 (inactive),1.57,0.766 (inactive),0.265,-0.232,0.64,0.155
[N-]=[N+]=Nc1ccccc1C[C@]1(C(=O)N2CCOCC2)N=C(c2ccc(OCCCO)cc2)O[C@H]1c1ccccc1,0.747,1.49,0.17,0.983,1.48,1.13,1.23,-1.62 (inactive),1.29,0.348,1.55,0.491 (inactive),-8.46 (active),1.42 (inactive),2.69,1.94 (inactive),0.178,0.593,0.871,0.134
COC(=O)[C@@]1(Cc2ccc(OC)cc2)[C@H]2c3cc(C(=O)N(C)C)n(C[C@H](O)CO)c3C[C@H]2CN1C(=O)c1ccccc1,1.37,1.31,0.263,0.504,1.76,1.25,1.2,1.55 (inactive),1.73,0.284,0.0724,0.398 (inactive),0.251 (inactive),0.878 (inactive),2.92,-1.02 (inactive),0.955,-0.826,1.05,0.269
O=C1c2ccccc2[C@](Cc2ccccc2I)(C(=O)NCC(F)(F)F)[C@H](c2ccc(CO)cc2)N1C1CCCCC1,-0.0894,-0.089,0.0772,0.94,1.14,1.76,0.985,-0.85 (inactive),0.593,-0.134,1.56,0.0808 (inactive),-1.76 (inactive),-0.0447 (inactive),3.02,1.38 (inactive),-0.0408,0.169,1.08,-0.0315
C=CC[C@]1(C(=O)O)COC(c2ccc(OCCCO)cc2)=N1,-0.151,0.273,-0.0538,-0.114,0.675,1.79,1.07,0.519 (inactive),0.403,-0.249,0.262,-0.396 (inactive),-0.636 (inactive),-0.581 (inactive),3.36,-0.204 (inactive),-0.0784,0.253,0.0614,-0.0828
C=CCC(OC(C)=O)[C@@H]1[C@@H](N(Cc2cccc3ccccc23)C(=O)Cc2ccc(OC)cc2)c2cc(OCCCO)ccc2N1C(=O)c1ccc2ccccc2n1 (stereo not given in full),-0.192,0.0233,0.0437,0.11,-0.263,0.836,0.154,-1.76 (inactive),0.153,-0.152,0.892,-0.482 (inactive),0.787 (inactive),-1.24 (inactive),1.2,-0.558 (inactive),-0.109,0.201,0.222,-0.144
COc1ccc(CCNC(=O)[C@@H]2c3ccccc3C(=O)N(Cc3cc(C(F)(F)F)cc(C(F)(F)F)c3)[C@H]2c2ccc(CO)cc2)cc1,0.0967,-0.138,-0.123,-0.0803,-0.181,0.568,0.993,-0.188 (inactive),-0.135,-0.236,1.41,0.279 (inactive),-0.381 (inactive),0.848 (inactive),2.16,-0.0332 (inactive),-0.237,1.07,0.365,-0.167
